# Calls of active or inactive are those of the source.
# Tests used:
# [1] = optical density shifts of acrAB sulA E. coli – strain DRC41, OD650, 48 h, E. coli filamentation inducer project, primary screen (AID 1152); details: higher = more signal, called active from +8 up or from −8 down;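 note: E. coli MC1000 strain DRC41 lacking acrAB efflux pump and sulA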
# [2] = probe aLefty1 binding on compound microarray – biochemical, small-molecule microarray, 635/667 nm fluorescence, primary screen (AID 1153); details: higher = more signal;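 note: score merges spot fluorescence with signal-to-noise ratio from the scanned slide images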
# [3] = plasmodial surface anion channel blockers, osmotic lysis – cell-based, P. falciparum Indochina, OD700, 1 h, primary screen (AID 1154); details: P. falciparum Indochina infected RBC osmotic lysis, higher = more signal, called active from +8 up or from −8 down
# [4] = plasmodial surface anion channel blockers, osmotic lysis – cell-based, P. falciparum Indochina, OD700, 2 h, primary screen (AID 1155);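 note: lysis reports solute entry through the parasite surface anion channel PSAC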; details: P. falciparum Indochina infected erythrocytes, higher = more signal, called active from +8 up or from −8 down
# [5] = changes in parasitized red cell lysis, either direction – P. falciparum Indochina, OD700, 3 h, PSAC antagonist project, primary screen (AID 1156); details: P. falciparum-infected erythrocytes, osmotic lysis, higher = more signal, called active from +8 up or from −8 down
# [6] = plasmodial surface anion channel blockers, osmotic lysis – cell-based, P. falciparum Indochina, OD700, 18 h, primary screen (AID 1157); details: P. falciparum Indochina infected erythrocytes, osmotic lysis OD700, 18 h; higher = more signal, called active from +8 up or from −8 down
# [7] = S6 kinase pathway phospho-S6 level changes – cell-based, A549, cytoblot, luminescence, serum-stimulated, primary screen (AID 1158); details: 5 h, higher = more signal;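 note: serum-stimulated A549 lung adenocarcinoma cells; signal is phosphorylated S6 detected by cytoblot immunostaining with HRP secondary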
# [8] = target: NADPH oxidase 2 (Homo sapiens) (UniProt P04839); assay: compounds shifting NOX2 Amplex Red fluorescence – cell-based, HEK293-NOX2, PMA-stimulated, NOX inhibitor project, primary screen (AID 1159); details: 45 min, higher = more signal, called active from +8 up or from −8 down; note: test concentration not given here
# Sequence of NADPH oxidase 2 (Homo sapiens) (P04839 whole entry, looked up): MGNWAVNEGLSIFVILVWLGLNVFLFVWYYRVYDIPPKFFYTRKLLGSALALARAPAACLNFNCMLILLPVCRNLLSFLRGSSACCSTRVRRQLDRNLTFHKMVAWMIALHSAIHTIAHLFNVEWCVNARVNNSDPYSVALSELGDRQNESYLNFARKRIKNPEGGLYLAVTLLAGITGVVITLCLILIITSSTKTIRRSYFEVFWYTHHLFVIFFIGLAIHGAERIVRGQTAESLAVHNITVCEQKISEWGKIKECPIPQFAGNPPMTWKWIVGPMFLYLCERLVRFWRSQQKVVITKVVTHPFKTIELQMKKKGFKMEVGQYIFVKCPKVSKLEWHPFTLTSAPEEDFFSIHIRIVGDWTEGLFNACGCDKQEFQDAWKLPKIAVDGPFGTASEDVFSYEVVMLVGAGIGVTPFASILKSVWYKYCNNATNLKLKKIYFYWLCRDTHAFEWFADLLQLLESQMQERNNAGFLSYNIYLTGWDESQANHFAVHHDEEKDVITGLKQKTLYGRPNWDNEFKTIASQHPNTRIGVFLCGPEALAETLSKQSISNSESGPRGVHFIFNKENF
# [9] = target: NADPH oxidase 4 (Homo sapiens) (UniProt Q9NPH5); assay: compounds shifting NOX4 Amplex Red fluorescence – cell-based, HEK293-NOX4, tetracycline-induced, NOX inhibitor project, primary screen (AID 1160); details: HEK293-NOX4, Amplex Red H2O2 fluorescence, 45 min; higher = more signal, called active from +8 up or from −8 down
# Sequence of NADPH oxidase 4 (Homo sapiens) (Q9NPH5 whole entry, looked up): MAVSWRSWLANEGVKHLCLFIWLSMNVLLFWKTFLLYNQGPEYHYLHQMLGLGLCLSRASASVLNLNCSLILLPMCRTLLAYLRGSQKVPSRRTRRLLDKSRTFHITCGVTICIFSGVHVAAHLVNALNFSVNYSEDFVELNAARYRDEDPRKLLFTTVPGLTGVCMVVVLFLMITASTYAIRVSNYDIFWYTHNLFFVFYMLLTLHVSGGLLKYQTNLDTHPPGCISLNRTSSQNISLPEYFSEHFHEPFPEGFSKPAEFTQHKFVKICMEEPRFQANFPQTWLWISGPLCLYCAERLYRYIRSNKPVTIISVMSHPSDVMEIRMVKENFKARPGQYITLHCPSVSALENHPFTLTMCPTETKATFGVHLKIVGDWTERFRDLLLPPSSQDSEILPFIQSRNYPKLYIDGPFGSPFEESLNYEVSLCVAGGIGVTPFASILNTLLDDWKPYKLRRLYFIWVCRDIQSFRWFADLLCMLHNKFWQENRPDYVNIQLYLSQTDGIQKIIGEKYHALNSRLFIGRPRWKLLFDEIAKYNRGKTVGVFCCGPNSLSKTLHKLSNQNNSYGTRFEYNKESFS
# [10] = target: NADPH oxidase 5 (Homo sapiens) (UniProt Q96PH1); assay: compounds shifting NOX5 Amplex Red fluorescence – cell-based, HEK293-NOX5, NOX inhibitor project, primary screen (AID 1161); details: HEK293-NOX5, ionomycin, 45 min, higher = more signal
# Sequence of NADPH oxidase 5 (Homo sapiens) (Q96PH1 whole entry, looked up): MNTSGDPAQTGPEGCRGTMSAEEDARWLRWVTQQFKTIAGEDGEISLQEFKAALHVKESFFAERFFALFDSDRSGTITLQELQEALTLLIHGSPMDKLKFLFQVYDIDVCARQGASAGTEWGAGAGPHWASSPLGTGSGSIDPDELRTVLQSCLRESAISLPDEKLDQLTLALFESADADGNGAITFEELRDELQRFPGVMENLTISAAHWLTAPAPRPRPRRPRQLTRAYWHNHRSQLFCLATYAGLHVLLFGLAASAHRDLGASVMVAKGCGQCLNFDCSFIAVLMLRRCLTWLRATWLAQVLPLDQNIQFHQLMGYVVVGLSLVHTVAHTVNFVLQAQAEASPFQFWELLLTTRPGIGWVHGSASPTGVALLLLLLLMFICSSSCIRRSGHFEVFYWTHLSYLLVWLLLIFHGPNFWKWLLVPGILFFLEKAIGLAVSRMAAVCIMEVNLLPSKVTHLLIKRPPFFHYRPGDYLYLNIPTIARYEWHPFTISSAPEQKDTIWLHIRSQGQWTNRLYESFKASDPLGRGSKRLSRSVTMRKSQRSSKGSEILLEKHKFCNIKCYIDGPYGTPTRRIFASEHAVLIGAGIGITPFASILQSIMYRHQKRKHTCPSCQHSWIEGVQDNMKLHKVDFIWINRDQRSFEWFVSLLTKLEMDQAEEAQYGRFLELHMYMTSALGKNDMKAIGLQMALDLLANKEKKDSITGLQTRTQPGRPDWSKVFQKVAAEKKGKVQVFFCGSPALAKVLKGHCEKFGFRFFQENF
Compound,z-score [1],composite z-score [2],z-score [3],z-score [4],z-score [5],z-score [6],z-score [7],z-score [8],z-score [9],z-score [10]
C=C(COC)/C(=C/C[C@@H](OC(=O)c1ccncc1)c1cccc(OCCO)c1)c1cc(C(=O)OC)ccc1OC,0.701 (inactive),0.0698,8.82 (active),4.64 (inactive),-3.3 (inactive),1.53 (inactive),-0.88,-3.02 (inactive),-0.817 (inactive),-1.23
CCCC[C@H]1OB(O)C[C@H]2C1=C(COc1ccccc1)Cn1c(=O)n(-c3ccccc3)c(=O)n12,0.4 (inactive),-0.06,2.14 (inactive),0.0541 (inactive),0.722 (inactive),0.0113 (inactive),0.279,-0.281 (inactive),-0.216 (inactive),0.779
C#CCNS(=O)(=O)N(C)C,1.14 (inactive),-0.103,0.132 (inactive),0.262 (inactive),-0.395 (inactive),0.0625 (inactive),0.32,-0.533 (inactive),0.183 (inactive),0.112
COc1ccc([Si](C)(C)[C@H]2[C@H](CCO)O[C@@]3(C(=O)N(Cc4cccc(N5CCOC5=O)c4)c4ccccc43)[C@@H]2C)cc1,-0.286 (inactive),-0.0917,31.7 (active),29.4 (active),1.37 (inactive),3.36 (inactive),0.469,-1.96 (inactive),0.553 (inactive),0.479
CC(C)CN1C(=O)[C@@]2(Cc3ccccc31)c1ccccc1C(=O)N(Cc1ccccc1)[C@H]2c1ccc(CO)cc1,-0.731 (inactive),-0.702,0.0889 (inactive),-0.719 (inactive),0.27 (inactive),0.157 (inactive),0.148,0.439 (inactive),-0.348 (inactive),-0.498
CN1C(=O)C2C=CC(C(O)C3CCCCC3)N(N(c3ccccc3)c3ccccc3)C2C1=O (stereo not given),-1.11 (inactive),0.344,0.801 (inactive),1.09 (inactive),0.332 (inactive),0.926 (inactive),-1.47,-0.557 (inactive),-0.635 (inactive),-0.0135
COCCCNC(=O)[C@]1(CCS(=O)(=O)c2ccccc2)N=C(c2ccc(OCCCO)cc2)O[C@@H]1c1ccccc1,0.664 (inactive),1.12,26 (active),9.64 (active),2.14 (inactive),1.82 (inactive),-0.108,-0.0777 (inactive),1.72 (inactive),0.88
O=C(NCc1ccccc1)[C@]1(Cc2ccccc2)N=C(c2ccc(OCCCO)cc2)O[C@@H]1c1ccccc1,-2.04 (inactive),-0.225,30.1 (active),22.5 (active),0.578 (inactive),2.53 (inactive),-0.397,0.158 (inactive),-0.503 (inactive),-0.855
C=CC[C@]1(C(=O)N(C)C)N=C(c2ccc(OCCCO)cc2)O[C@H]1c1ccccc1,1.17 (inactive),0.325,28.3 (active),17.7 (active),3.55 (inactive),1.46 (inactive),1.41,-2.39 (inactive),-0.252 (inactive),-4.75
O=C(Nc1cc(Br)ccc1C(=O)NCc1cccc(O)c1)c1ccccc1,1.41 (inactive),0.388,17.5 (active),4.24 (inactive),-0.222 (inactive),2.17 (inactive),-0.645,-1.57 (inactive),-1.69 (inactive),-1.3
O=C1O[C@H](c2ccccc2)[C@H](c2ccccc2)N2[C@H]1[C@@H](C(=O)NC[C@H](O)c1ccccc1)[C@]1(C(=O)Nc3ccccc31)[C@H]2c1ccccc1OCCO,2.45 (inactive),0.453,5.21 (inactive),1.84 (inactive),-2.5 (inactive),-0.343 (inactive),2.39,1.23 (inactive),0.707 (inactive),0.34
COc1ccc(C(=O)Nc2ccc(CN3C(=O)[C@@]4(O[C@@H](CC(=O)N5Cc6ccccc6C[C@H]5CO)[C@H]([Si](C)(C)c5ccc(OC)cc5)[C@H]4C)c4ccccc43)cc2)cc1,0.0225 (inactive),0.176,4.72 (inactive),1.4 (inactive),0.655 (inactive),0.868 (inactive),0.0933,0.105 (inactive),0.417 (inactive),-0.886
CCCC=C(CCC)[C@@H](NS(=O)(=O)CC)c1ccccc1,-1.84 (inactive),0.443,0.19 (inactive),-0.0273 (inactive),-1.28 (inactive),0.716 (inactive),-0.259,-1.32 (inactive),-2.4 (inactive),2.02
